Screening data (PubChem)
TWEAK-Fn14 inh = inhibitors of TWEAK-Fn14 signaling, primary screen, luciferase reporter cells, uHTS | hit rate 2% among 360,000 | TWEAK-stimulated Fn14 reporter cells, luciferase luminescence, 8 h | inhibition, % at 10 µM; in the data active = inhibition above about 50%
MITF TRPM1 inh = inhibitors of MITF-dependent TRPM1 promoter reporter, primary screen, cell-based, SK-MEL-5, single point, luciferase. inhibition, % at 12.5 µM. hit rate 0.83% among 330,000. SK-MEL-5 TRPM1 promoter luciferase, 24 h;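 active = mean inhibition across replicates of 60% or more, whatever share of single replicates reaches that level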
Peg3 prom inh = Peg3 promoter-driven luciferase inhibitors, primary screen, cell-based, HeLa, luciferase luminescence; inhibition, % at 20 µM; hit rate 1.7% among 360,000; AID 588405, 2011; HeLa PEG-Prom luciferase reporter, overnight;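 active = inhibition of at least 50% at 20 µM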
LMP1 NFkB inh = EBV LMP1-driven NF-kappaB luciferase reporter inhibitors, primary screen, cell-based, luminescence, single point; LMP1-induced NF-kappaB luciferase reporter cells; inhibition, % at 12.5 µM; hit rate 0.69% among 350,000; in the data active = inhibition above about 41%;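 also: 0% = neutral control wells and 100% = reference inhibitor control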
Shn3 3UTR inh = reduction of Shn3 3'UTR firefly luciferase signal, primary screen, Schnurri-3 inhibitor project, cell-based, Clone20 osteoblasts, set 2. Clone20 osteoblast Shn3 3'UTR firefly luciferase, 24 h. inhibition, % at 12.5 µM. hit rate 0.52% among 360,000. AID 588674, 2011;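 active = mean inhibition of at least 75% with every replicate also reaching 75%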;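 also: 0% = median of neutral control wells and 100% = pilot-screen positive control compound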
TROY NFkB inh = inhibitors of TROY-driven NF-kB signaling, primary screen, Q293 LMP1-TROYcd cells, NF-kB luciferase, uHTS; Q293 LMP1-TROYcd NF-kB luciferase reporter, 4 h; hit rate 0.98% among 360,000; inhibition, % at 10 µM; AID 1347056, 2019;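 active = compounds whose plate-normalised and pattern-corrected inhibition of the luciferase reporter signal at the single screening dose is 50% or more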
* = called active by the depositor; . = no result shown. An excerpt weighted towards active compounds, which were near 4.1% of everything screened.

SMILES | TWEAK-Fn14 inh | MITF TRPM1 inh | Peg3 prom inh | LMP1 NFkB inh | Shn3 3UTR inh | TROY NFkB inh
CC(=O)c1nn(-c2cccc(C)c2)cc1C(=O)c1cccc(Br)c1 | -17 | -6 | 7 | -9 | -2 | -1
CCc1nc(N)nc(N)c1-c1ccc(Cl)c([N+](=O)[O-])c1 | 2 | 30 | 22 | 32 | 47 | 10
O=C(O)c1ccc(N/N=C/c2c(F)cccc2Cl)cc1 | 95* | 56 | 35 | 14 | 15 | 35
CC1(C)Cc2ccccc2C(C(=O)c2ccccc2)=N1 | 10 | -8 | 5 | -3 | 16 | 1
CCOC(=O)c1cc(-c2ccccc2)sc1NC(=O)COC(=O)c1cccc(S(N)(=O)=O)c1 | -21 | -15 | 87* | -7 | 3 | 1
NC(Cc1ccc(C(F)(F)F)cc1)c1csc(NC(=O)Nc2ccccc2Oc2ccccc2)n1 (centres undefined) | 27 | . | 98* | . | 49 | 7
CCOC(=O)N1CCC(N2C(=O)c3ccccc3C2Nc2cc(Cl)c(OC)cc2OC)CC1 (centres undefined) | 2 | -8 | 14 | 75* | 20 | -4
CCN1CCN(Cc2ccc(NC(=O)c3cc(NC(=O)c4cc(-c5ccc(OC)cc5)n[nH]4)cc(OC)c3)cc2C(F)(F)F)CC1 | -97 | 99* | 32 | -2 | 9 | -15
CCCN(CCC)C1=CC(=[N+]2CCCC2)CC(C)(C)C1 | 47 | 73* | -4 | 27 | 72 | 42
O=C(NC(NC(=O)c1ccccc1)c1ccccc1)c1ccccc1 | 8 | 7 | 16 | -2 | -18 | -7
O=C(COC(=O)c1ccc(Cl)nc1)Nc1ccc(N2CCCCC2)cc1 | -1 | -9 | -37 | -2 | 7 | -6
N=c1n(CCN2CCOCC2)c2ccccc2n1CC(=O)c1ccc(Cl)c(Cl)c1 | 18 | -3 | 5 | -9 | 18 | -9
CCSc1nc2ccc(OC)cc2cc1C#N | -13 | -69 | -84 | 78* | -39 | -71
O=C(CCCN1C(=O)/C(=C\c2cccc(Br)c2)SC1=S)Nc1cccnc1 | 37 | 10 | 96* | 14 | -1 | 11
COc1ccc(OC)c(S(=O)(=O)Nc2cccc3c(O)cccc23)c1 | 3 | . | 25 | . | -11 | 1
CC[n+]1c(/C=C/c2ccc(OC)c(OC)c2)ccc2ccccc21 | -15 | -74 | -295 | -48 | -108 | 31
COc1ccc(-c2cn(Cc3ccc4c(c3)C(=O)c3ccccc3C4=O)nn2)cc1 | -40 | -10 | -4 | 4 | 18 | -1
COc1ccccc1N(C(=O)CNC(=O)c1ccco1)C(C(=O)NC1CCCC1)c1ccco1 (centres undefined) | 8 | -2 | 3 | 2 | -1 | 3
CS(=O)(=O)c1nc(-c2ccccc2)cc(C(F)(F)F)n1 | 47 | 95* | 104* | 30 | 95* | 53*
CCOC(=O)c1c(-c2ccccc2)oc2ccc(OCC(O)CNCCN(C)C)cc12 (centres undefined) | -81 | 66* | 100* | 5 | 15 | -71
N#Cc1c(-c2ccccc2)nc(-c2ccccc2)nc1N1CCOCC1 | 79* | -31 | -10 | -10 | 13 | .
CC(C)Sc1nc(SCC(=O)O)c2c3c(sc2n1)COC(C)(C)C3 | -15 | -18 | -31 | -10 | -14 | -44
CC(C)N1CCC2(CC1)N=C(c1ccc3c(c1)OCO3)CC(c1cc(Cl)ccc1O)N2 (centres undefined) | 51* | -12 | 101* | 6 | -17 | 4
CCc1ccc(NC(=O)C2CCN(C(=O)N3CCOc4ccccc43)CC2)cc1 | -9 | . | 9 | -10 | 20 | -2
CC(C)C(=O)N1CCCC1(C)C(=O)Nc1ccc(F)cc1 (centres undefined) | -6 | . | -2 | . | 27 | 4
CC[C@H](C)[C@@H](C(=O)NCCCCCCCCCCC(=O)N1CCN(C(=O)OC(C)(C)C)CC1)n1cc(CCCCCNC(=O)OC(C)(C)C)nn1 | 96* | 65* | 28 | 19 | 89* | 45
O=C(Nc1ccc2c(c1)OCCO2)C(c1cc2ccccc2o1)N1CCN(C/C=C/c2ccccc2)CC1 (centres undefined) | 86* | . | -13 | . | -6 | 83*
